The record followed here is PubChem BioAssay (NCI).

Holding throughout (assay): NCI-60 one-dose screen, 48 h (100 = growth as untreated, 0 = no growth, -100 = all killed)
The test system of one assay is HCT-15 colon. The conditions noted are these: 10 µM.
A further assay relates to HT29 colon. Particulars: 10 µM.
A further assay relates to SNB-75 CNS. The conditions noted are these: 10 µM.
The subject of another assay is SNB-19 CNS. Particulars: 10 µM.
The test system of a further assay is U251 CNS. Particulars: 10 µM.
The subject of another assay is PC-3 prostate. Particulars: 10 µM.
A further assay relates to SK-MEL-5 melanoma. Particulars: 10 µM.
For the next assay, the system named is UACC-62 melanoma. The conditions noted are these: 10 µM unless noted.
A further assay relates to LOX IMVI melanoma. Particulars: 10 µM.
The subject of another assay is SK-MEL-28 melanoma. Particulars: 10 µM.

Where “and” joins values, the source holds several entries; their conditions need not be identical. Equal entries are not always repeated. About 83,000 compounds went through this panel and 20% of them were active in at least one assay; those are over-represented in the sample as a whole.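 Each cell line was grown in a 96-well plate and treated with one concentration of compound for 48 hours. Values below 10 were considered active.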 A number with no mark means an inactive call. Calls of active or inactive are those of the source.

Turning to `CN(CCCl)c1ccc(/C=C/C2=[N+](C)c3ccccc3C2(C)C)cc1`, the growth in the assay on HCT-15 colon is 101%; in the assay on HT29 colon, 5.58% (active); in the assay with SNB-75 CNS it was 38.9%; in the assay with SNB-19 CNS it was 42.5%; with U251 CNS, 13.1%; in the assay with PC-3 prostate it was 5.9% (active). For the same compound, the growth was 21.8% in the assay with SK-MEL-5 melanoma, 31.6% in the assay on UACC-62 melanoma, 16.9% in the assay on LOX IMVI melanoma and 40.1% with SK-MEL-28 melanoma.
As for `CS(=N)(=O)CCC(N)C(=O)O` (stereo not given), the growth in the assay with HCT-15 colon is 99.9%; in the assay on HT29 colon, 113%; with SNB-75 CNS, 91%; with SNB-19 CNS, 102%; in the assay on U251 CNS, 104%; with PC-3 prostate it was 89.8%. Further, the growth was 110% with SK-MEL-5 melanoma, 113% with UACC-62 melanoma, 103% with LOX IMVI melanoma and 128% in the assay with SK-MEL-28 melanoma.
As for `CC(=O)[O][Hg][c]1c(C)c(C)cc(C)c1C`, the growth in the assay with HCT-15 colon was -39.6% (active); in the assay on HT29 colon, -62.1% (active); in the assay with SNB-75 CNS it was -81.2% (active); in the assay on SNB-19 CNS, 39.8%; in the assay on U251 CNS, -97.3% (active); in the assay on PC-3 prostate, -77.3% (active). The growth with SK-MEL-5 melanoma is -57.5% (active); in the assay on UACC-62 melanoma, -26.1% (active); in the assay on LOX IMVI melanoma it was -95.3% (active); in the assay with SK-MEL-28 melanoma it was -37.9% (active).
In the case of `[Cl][Hg][c]1ccc2ccccc2c1`, the growth in the assay with HCT-15 colon is -72.3% (active); in the assay on HT29 colon, -71.3% (active); with SNB-75 CNS it was -85.3% (active); in the assay on SNB-19 CNS it was -62.9% (active); in the assay on U251 CNS, 93.1%; in the assay on PC-3 prostate it was -35.1% (active). Moreover, the growth in the assay with SK-MEL-5 melanoma was -100% (active); with UACC-62 melanoma it was -43% (active); in the assay on LOX IMVI melanoma, -100% (active); with SK-MEL-28 melanoma it was -89% (active).
With `O=C(O)c1cc(Cc2ccc(O)c(C(=O)O)c2)ccc1O` (tested in a mixture with another compound), the growth in the assay with HCT-15 colon is 49.4%; in the assay on HT29 colon, 25%; with SNB-75 CNS, 51.2%; with SNB-19 CNS it was 85.6%; in the assay on U251 CNS it was 70.4%; with PC-3 prostate, -31.5% (active). For the same compound, the growth with SK-MEL-5 melanoma is 71.3%; in the assay on UACC-62 melanoma, 69.5%; in the assay on LOX IMVI melanoma, -47.3% (active); with SK-MEL-28 melanoma, 84.6%.
`O=C(CBr)Nc1ccccc1`: the growth in the assay on HCT-15 colon was 55.6%; in the assay on HT29 colon, 103%; with SNB-75 CNS, 100%; in the assay with SNB-19 CNS, 94.9%; in the assay on U251 CNS it was 91.6%; in the assay with PC-3 prostate, 95.2%. In addition, the growth is 97.3% with SK-MEL-5 melanoma, 99.6% with UACC-62 melanoma, 9.08% (active) with LOX IMVI melanoma and 113% in the assay on SK-MEL-28 melanoma.
Consider `O=C1CCC(=O)N1SC(Cl)(Cl)Cl`, for which the growth is 107% in the assay on HCT-15 colon; 102% with HT29 colon; 92.1% in the assay with SNB-75 CNS; 103% with SNB-19 CNS; 118% in the assay on U251 CNS; 91.2% in the assay on PC-3 prostate. In addition, the growth with SK-MEL-5 melanoma is 99.5%; in the assay with UACC-62 melanoma it was 106%; with LOX IMVI melanoma it was 108%; in the assay with SK-MEL-28 melanoma, 107%.
As to `CC/C(=C/c1ccc(OC)cc1OC)[N+](=O)[O-]`, the growth is -35.9% (active) with HCT-15 colon; -1.29% (active) in the assay with HT29 colon; 44.9% in the assay with SNB-75 CNS; 41.6% in the assay on SNB-19 CNS; 43.5% with U251 CNS; 50% in the assay on PC-3 prostate. Further, the growth in the assay on SK-MEL-5 melanoma was 38.1%; in the assay with UACC-62 melanoma it was -36.2% (active); with LOX IMVI melanoma, -85.1% (active); in the assay on SK-MEL-28 melanoma it was 2.66% (active).
Turning to `C#CC1(O)CCC(C(C)(C)C)CC1` (stereo not given), the growth was 91.6% in the assay on HCT-15 colon; 104% in the assay with HT29 colon; 113% in the assay on SNB-75 CNS; 103% with SNB-19 CNS; 106% in the assay on U251 CNS; 97.1% with PC-3 prostate. The growth is 105% in the assay on SK-MEL-5 melanoma, 104% in the assay on UACC-62 melanoma, 110% in the assay with LOX IMVI melanoma and 120% with SK-MEL-28 melanoma.
Regarding `Cn1c(O)c(N=O)c(=O)n(C)c1=O`, the growth with HCT-15 colon was 104% and 111%; with HT29 colon, 117% and 114%; with SNB-75 CNS, 99.3% and 95.2%; with SNB-19 CNS, 107% and 98.5%; in the assay with U251 CNS it was 94.6% and 109%; in the assay on PC-3 prostate it was 101% and 95.1%. Moreover, the growth in the assay with SK-MEL-5 melanoma was 100% and 98.1%; with UACC-62 melanoma, 99.7% and 93.3%; with LOX IMVI melanoma, 91.4% and 94.4%; in the assay on SK-MEL-28 melanoma, 113% and 107%.
Regarding `CC/C(=C/c1ccc(OC)cc1)[N+](=O)[O-]`, the growth in the assay with HCT-15 colon is -35.4% (active); in the assay with HT29 colon it was 3.04% (active); with SNB-75 CNS it was 53.9%; in the assay with SNB-19 CNS it was 30.1%; in the assay with U251 CNS it was 22.5%; in the assay with PC-3 prostate it was 59.2%. The growth with SK-MEL-5 melanoma is 36.2%; in the assay with UACC-62 melanoma, -60.8% (active); in the assay on LOX IMVI melanoma, -92.5% (active); in the assay on SK-MEL-28 melanoma it was -52.4% (active).
